# High-throughput results: PubChem BioAssay, several laboratories
# Most compounds without a hit are left out; they make up all but 3.7% or so of the library.
# BoNT F protease = inhibitors of Botulinum neurotoxin F light chain protease; Multiplex microsphere protease cleavage assay, flow cytometry; inhibition, % at 10 µM; 360,000 tested, 0.22% active; in the data active = inhibition above about 35%, passing the limit was not always enough; inconclusive = no clear call, values can overlap the other calls; also: plate controls were buffer without enzyme for full effect and enzyme alone for no effect
# BoNT-A LC inh2 = inhibitors of Botulinum neurotoxin A light chain protease; inhibition, % at 10 µM; 360,000 tested, 0.17% active; multiplex microsphere protease substrate cleavage, flow cytometry; AID 588499; also: plate controls were buffer without enzyme for full effect and enzyme alone for no effect
# MazF activator = MazEF (E. coli) toxin RNase activation; 350,000 tested, 0.32% active; activation, % at 20 µM; FAM/BHQ RNA-DNA oligo cleavage fluorescence, 5 h; in the data active = activation above about 50%
# Bead autofluor = counter-screen for toxin protease inhibitors: compound fluorescence. compound autofluorescence counterscreen, microsphere flow cytometry; active compounds read high. fluorescence intensity (concentration not given with the values). 360,000 tested, 3.1% active. AID 624483; in the data active = fluorescence intensity above about 16000; inconclusive = no clear call, values can overlap the other calls
# Anthrax LF inh2 = blocks Bacillus anthracis lethal factor protease; P15917; multiplex microsphere protease cleavage assay, LF; inhibition, % at 10 µM; 360,000 tested, 0.12% active; AID 588501; also: plate controls were buffer without enzyme for full effect and enzyme alone for no effect
# * = called active by the depositor; ? = inconclusive; . = not tested or not shown. Rule as the data show it, unless noted: active = inhibition above about 30%; inconclusive = no clear call, values can overlap the other calls; inactive = below that.
SMILES,BoNT F protease,BoNT-A LC inh2,MazF activator,Bead autofluor,Anthrax LF inh2
O=C1C2C3C=CC(C3=C(c3ccccc3)c3ccccc3)C2C(=O)N1CCO (stereo not given),0,-1,3,16812*,-1
CN(C)CCOc1ncnc2c1oc1ccccc12,3,3,-9,18425*,0
O=C(c1ccccc1)[C@@H]1[C@@H](C(=O)c2ccc(F)cc2)[C@@]2(C(=O)Nc3ccccc32)[C@H]2c3ccccc3C=CN12,17,39*,-3,7809,29
CCOc1nc(-c2ccccc2Cl)ccc1C#N,-4,-2,2,20479*,-3
NS(=O)(=O)c1ccc(CCNc2nc3c(-c4cccc(F)c4)nnn3c3ccccc23)cc1,-4,2,109*,7970,0
COc1ccc(NC(=O)CCC(=O)OCc2ccc(C(=O)Oc3ccc(Cl)cc3)cc2)cc1,-1,0,-14,19988*,-2
O=[N+]([O-])c1ccc(S(=O)(=O)CC2CSc3nc4ccccc4n32)cc1 (stereo not given),22,1,4,1767,12
Cc1ccccc1OCCSc1nnc(-c2ccncc2)n1C,11,9,0,19279*,-18
Cc1nn2c(N3CCN(C4CCCC4)CC3)cc(C(C)(C)C)nc2c1-c1ccccc1,-4,?,0,23963*,-10
Cc1nc(-c2cccnc2)sc1C(=O)Nc1ccc(C(F)(F)F)cc1,-3,?,3,22745*,0
CC(C)CCCCCCCCCCCCC(=O)NCC(=O)NC1C(C)OC(Nc2ncnc3nc[nH]c23)C(O)C1O (stereo not given),-6,0,-76,2946,0
Cc1c(NC(=O)c2cc(=O)[nH]c3ccccc23)c(=O)n(-c2ccccc2)n1C,-5,-3,7,17099*,0
CCOC(=O)c1cn(CC)c2ccc(S(=O)(=O)N3CC(C)CC(C)C3)cc2c1=O (stereo not given),-1,-1,4,16593*,1
C=CCn1c(O)c(N=Nc2ccccc2O)c2ccccc21,-10,0,311*,4292,-7
CCOC(=O)c1c(-c2ccccc2)nc2ccccn12,-1,?,6,22802*,1
Cc1nc2ccccc2n1/N=C/c1ccc([N+](=O)[O-])s1,4,12,49,2688,6
CC(=O)NC(C)(c1ccccc1)c1nc(/C=C/c2ccccc2)cs1 (stereo not given),-2,0,.,2949,-1
CCOc1ccc(NC(=O)CSc2nnc(-c3cc(C)[nH]n3)n2N)cc1,4,0,6,6067,-2
Cc1cc(C)c(C)c(OCC(=O)N2CCCCCC2)c1,9,-1,0,9065,4
Cn1c(/C(C#N)=C(\O)c2cc(Cl)sc2Cl)nc2ccccc21,.,.,-1,.,.
O=c1[nH]cnc2scc(-c3ccc(-c4ccccc4)cc3)c12,6,0,83*,10156,5
N#C/C(=C\c1cccs1)C(=O)N1CCOCC1,?,?,5,4098,-29
O=C(NCc1nnnn1-c1ccc(F)cc1)c1ccc(S(=O)(=O)N2CCOCC2)cc1,-1,-1,-4,4073,-1
Fc1ccc(Cn2cnc3ccccc32)cc1,6,0,0,3812,-2
Cc1nc2ncnn2c(C)c1CCC(=O)NCc1ccccc1,-5,-2,8,20501*,-1
SMILES,BoNT F protease,BoNT-A LC inh2,MazF activator,Bead autofluor,Anthrax LF inh2
COc1ccc(C2C(=O)N(C3CCCCC3)CC(=O)N2C2CCCC2)cc1 (stereo not given),-5,-1,-9,10672,-1
O=[N+]([O-])c1ccc(/C=N/n2c(CO)nc3ccccc32)s1,-3,0,99*,1958,0
CCN(C(=O)CSc1nc(C)c(C)c(C)n1)C1CCS(=O)(=O)C1 (stereo not given),-1,0,0,2658,6
CCOC(=O)c1c(C)oc2c1c(C(c1ccccc1)N1CCOCC1)c(O)c1ccccc12 (stereo not given),6,?,-9,19404*,-5
CCOc1ccc(S(=O)(=O)N2CCCCC2)cc1NC(=O)Cc1cc(OC)c(OC)c(OC)c1,4,0,-3,3599,0
CCCNC(=O)C1(C)CCN(C(=O)c2ccccc2OC)C1 (stereo not given),0,0,.,2977,-4
CN(CC(=O)Nc1ccccc1Cl)CC(=O)Nc1cccc2ccccc12,-8,-1,4,4009,6
O=C(CSc1nnc2ccc(-c3cccnc3)nn12)Nc1ccccc1,-8,-1,3,?,-3
O=C(COC(=O)COc1ccc(Cl)cc1Cl)NC1CCCCCC1,-11,1,-2,9289,-6
O=c1cc(O)c2c(=O)n(C3CCCCC3)c3ccccc3c2o1,2,0,5,22987*,2
CCN(c1ccc(NC(=O)COC(=O)c2cccs2)cc1)C(C)C,-7,1,3,3344,-7
Cc1cccc2c1N(N=O)CCC2,-28,-2,6,2059,-1
CCOC(=O)c1c(C)c(C(=O)N2CCCCCC2)c(C)n1C,0,0,6,23943*,2
COc1ccc(-c2ccnc3c(C(=O)O)cnn23)cc1,-2,0,10,4106,-6
O=C(CSCC(=O)Nc1cccc2ccccc12)Nc1cccc2ccccc12,-10,0,-10,4775,2
O=C(COC(=O)c1cnccn1)c1ccc2c(c1)CCCC2,2,2,3,20610*,-5
COc1ccc(C(=O)NCc2ccccc2OC)c(OC)c1,-3,?,3,20943*,-2
O=c1[nH]c(-c2ccc(O)cc2)nc2scc(-c3cccs3)c12,-3,-1,12,5273,-2
CC(=O)c1cc(NC(=O)c2cccc(C(F)(F)F)c2)c(=O)oc1/C=C/N(C)C,-12,?,180*,23755*,-1
C=CCn1c(SCC(=O)Nc2ccc(Br)cc2)nc(O)cc1=O,2,0,-5,3765,-4
CC(C)(C)[C@H]1COC(=O)[C@H](Cc2ccc(F)cc2)CC/C=C/C[C@@H](CC(=O)N[C@H](CO)Cc2ccccc2)C(=O)N1,-3,-1,5,4157,-3
COCCOC1CCN(C(=O)c2cc(COc3ccc(-n4cncn4)cc3)on2)CC1,-2,0,10,5450,3
CCOc1ccc(/C(O)=C2/C(=O)C(=O)N(CCOCCO)C2c2ccccn2)cc1 (stereo not given),-3,-2,0,22618*,-8
N#Cc1c(Cl)cccc1Oc1ccc(S(=O)(=O)Nc2ccccc2)cc1,-4,0,16,6352,-8
COc1ccc(Cn2c(CCC(=O)Nc3ccc(CC#N)cc3)nc3cccnc32)cc1,1,2,-1,22433*,-2
CCN(CC)C(c1ccc(C)cc1)c1nnnn1C1CCCCC1 (stereo not given),3,0,-1,10419,-7
Cc1ccccc1NC(=O)CSCCO,3,2,9,22229*,0
O=C(Oc1ccc(-c2cn3c(n2)SCC3)cc1)c1ccccc1,4,5,6,20792*,-6
COc1cc(Br)c(S(=O)(=O)Nc2c(C)n(C)n(-c3ccccc3)c2=O)cc1OC,-4,-1,0,21059*,2
